This is one part of a sample in which hits are shown more often than they occur.
IL1B secr inh = inflammasome signaling inhibition, IL-1 beta readout. activity change, % at 57.5 µM. THP-1 LPS/ATP IL-1B secretion, AlphaLISA, 16 h; hits give low values. hit rate 4.7% among 360,000; in the data active = activity change below about -50%; inconclusive = mostly about -30% to -49%
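THP-1 cells pretreated 1 hr with compounds (up to 57.5 uM final), then stimulated with LPS (250 ng/mL final) plus ATP (1.25 mM final); secreted IL-1B measured by AlphaLISA after 16 hr, decreased signal indicating inhibition.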
TDP1 cell CPT = DT40-hTDP1 cell growth loss with CPT; chicken DT40 Tdp1-/-;hTDP1 cells + 20 nM CPT, ATP luminescence, 48 h; Potency, µM (series often up to 46.2 µM), without a hit: at the highest dose activity change, negative = growth inhibition, hits mostly inhibitors; hit rate 12% among 420,000; also: potency is read from the fitted curve at half-maximal effect; nearly all actives have a fitted effect of over 55% in size
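Chicken DT40 Tdp1-/- cells stably complemented with human TDP1 were seeded at 400 cells/well in medium containing 20 nM camptothecin, exposed to pin-transferred compounds, and grown at 37 °C for at least 48 hr. Viability was read as ATP luminescence.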
HT1080-NT tox = kills 2HG-producing HT-1080-NT fibrosarcoma cells; hit rate 1.6% among 360,000; Potency, µM (top dose mostly 46.1 µM), for inactives: top-dose activity, negative = less viability, actives largely listed as cytotoxic; HT-1080-NT fibrosarcoma viability, CellTiter-Glo ATP luminescence, 48 h;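 also: NT is the 2HG producing partner of a matched IDH1 knockdown line; potency is read from the fitted curve at half-maximal effect; 0% = DMSO-treated cells and -100% = media-only wells without cells; nearly all actives have a fitted effect of over 55% in size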
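Viability by CellTiter-Glo luminescence after 48 h compound exposure at 37C of HT-1080-NT cells (750/well, RPMI, 5% FBS). % activity scaled between DMSO wells and medium-only wells, then curve-fitted and categorized by curve class.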
TDP1 cell noCPT = qHTS for Inhibitors of human tyrosyl-DNA phosphodiesterase 1 (TDP1): qHTS in cells in absence of CPT; DT40 Tdp1-/- hTDP1 cells, no CPT, ATP luminescence, 48 h; Potency, µM (top dose mostly 46.2 µM), for inactives: at the highest dose activity change, negative = growth inhibition, hits mostly inhibitors; hit rate 15% among 420,000; also: potency is read from the fitted curve at half-maximal effect; nearly all actives have a fitted effect of over 55% in size
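DT40 Tdp1-/-;hTDP1 cells, no CPT (DMSO vehicle only), 400 cells/well; compounds pin-transferred; ≥48 hr, 37 °C; CellTiter-Glo 30 min RT dark, luminescence read.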
HT1080 IDH1KD tx = toxicity to HT-1080 IDH1 knockdown cells (counter line); HT-1080 IDH1 knockdown viability, ATP luminescence, 48 h; Potency, µM (doses to about 46.1 µM), without a hit: top-dose activity, negative = toxicity, usual class: cytotoxic; hit rate 2% among 360,000; AID 686971;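 also: potency is read from the fitted curve at half-maximal effect; 0% = DMSO wells and -100% = cell-free medium wells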
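Knockdown cells (IDH1KD HT-1080) received compounds 2 h after plating at 750 cells/well and were kept 48 h at 37 °C in 5% FBS RPMI. A CellTiter-Glo luminescence read gave % activity for curve fitting.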
12-LOX inh = blocks human arachidonate 12S-lipoxygenase; purified 12hLO, xylenol orange hydroperoxide absorbance; Potency, µM (highest dose often 108 µM), for the others: top-dose activity change, negative = inhibition, most hits filed as inhibitors; hit rate 1.1% among 580,000; AID 1671190; also: potency is read from the fitted curve at half-maximal effect
Target sequence (P18054 whole entry, looked up): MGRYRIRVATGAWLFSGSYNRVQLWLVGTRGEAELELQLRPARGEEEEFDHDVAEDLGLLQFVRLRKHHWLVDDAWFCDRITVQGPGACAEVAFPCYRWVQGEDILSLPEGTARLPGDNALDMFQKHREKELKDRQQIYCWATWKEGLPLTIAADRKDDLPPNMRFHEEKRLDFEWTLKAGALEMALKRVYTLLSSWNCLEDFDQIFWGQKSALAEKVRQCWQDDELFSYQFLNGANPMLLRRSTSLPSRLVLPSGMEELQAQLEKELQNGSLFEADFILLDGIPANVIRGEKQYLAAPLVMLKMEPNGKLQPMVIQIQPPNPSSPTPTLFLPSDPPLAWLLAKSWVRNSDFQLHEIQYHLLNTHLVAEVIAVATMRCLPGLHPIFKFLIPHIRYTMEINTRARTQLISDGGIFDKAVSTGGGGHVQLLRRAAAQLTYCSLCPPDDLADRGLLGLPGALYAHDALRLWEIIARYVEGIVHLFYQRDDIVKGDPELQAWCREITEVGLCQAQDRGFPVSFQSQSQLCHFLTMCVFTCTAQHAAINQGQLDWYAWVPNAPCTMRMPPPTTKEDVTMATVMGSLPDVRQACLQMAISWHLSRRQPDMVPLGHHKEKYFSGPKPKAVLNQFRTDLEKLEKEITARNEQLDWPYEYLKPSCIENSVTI
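Hydroperoxide product was detected by ferrous iron/xylenol orange as the 573 to 405 nm absorbance ratio. Arachidonic acid at 40 uM (final) was turned over for 30 min at room temperature by 150 nM human 12hLO, pH 7.0 Hepes buffer, after 15 min compound preincubation.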
An asterisk follows results filed as active; ? = inconclusive; / = not tested or not shown; [ ] = another dose, or the depositor's remark. Unless noted, calls follow the shape of the dose curve; as a rule, active = well fitted curve in the direction sought with a large enough effect; inconclusive = small, poorly fitted or top-dose-only effect, or another doubt; inactive = no such curve, though single readings can be large; an effect the other way counts as inactive or inconclusive. Unless noted, % is scaled to controls: 0 for no effect and ±100 for the full control effect.

SMILES | IL1B secr inh | TDP1 cell CPT | HT1080-NT tox | TDP1 cell noCPT | HT1080 IDH1KD tx | 12-LOX inh
CC(C)Oc1cc(F)ccc1-c1cc(C(=O)NCCc2ccncc2)[nH]n1 | -9 | 18µM* | 2% | ? | 23% | -18%
COc1ccc(/C=C/c2nc(C#N)c(NC3CCCCC3)o2)cc1OC | / | 21µM* | / | 21µM* | / | -12%
CCN(CC)S(=O)(=O)c1cccc(NC(=O)CN2C(=O)NC3(CCOc4ccccc43)C2=O)c1 (stereo not drawn) | 8 | 16µM* | -4% | ? | -25% | -7%
CC1C(=O)OC2CC34C5CC(C(C)(C)C)C36C(OC(=O)C6O)OC4(C(=O)O5)C21O (stereo not drawn) | / | 8% | / | -4% | / | /
O=S1(=O)CCC(N(N=Cc2ccco2)c2ccccc2)C1 (stereo not drawn) | / | / | / | / | / | -16%
Cc1cccc(C)c1OCCNC(=O)c1ccc2ccccc2n1 | 38 | 21µM* | -2% | 16µM* | -9% | -13%
COc1ccc(S(=O)(=O)Nc2cc3c(cc2NCc2ccccc2)n(C)c(=O)n3C)cc1OC | / | ? | / | 21µM* | / | ?
O=C(NCCc1ccccc1)C(=O)NCC1OCCN1S(=O)(=O)c1ccccc1 (stereo not drawn) | -9 | 5% | 2% | -24% | 1% | 12%
Cc1ccc(C(=O)N2CCN(c3ccc(C(F)(F)F)cn3)CC2)c(C)c1 | 8 | 16µM* | -7% | 21µM* | -18% | -24%
C=C(C)CN1C(=O)C2(OCCO2)c2cc(Br)ccc21 | 30 | 1% | 6% | 8% | 3% | 36%
Cn1c(=O)[nH]c(=O)c2c1nc(N1CCN(Cc3ccccc3)CC1)n2CCCc1ccccc1 | 1 | 12µM* | -6% | 16µM* | 1% | 0%
CNC(=O)c1cc[nH]c1C1CCCN(C(=O)c2cccs2)C1 (stereo not drawn) | / | / | / | / | / | 16%
O=C(Nc1nnc(-c2cccs2)o1)c1cccc(F)c1 | 65 | 4.6µM* | -23% | 7.3µM* | ? | 0%
CCOc1cc(C2CC(=O)Nc3cc4c(cc32)OCCO4)ccc1O (stereo not drawn) | / | 18µM* | / | ? | / | -14%
Cc1onc(-c2c(F)cccc2Cl)c1C(=O)Nc1nnc(C2CC2)s1 | 13 | ? | -14% | ? | -17% | 426%
O=C(N[C@H]1CCN2C(=O)c3cc(-c4ccc5c(c4)OCO5)ccc3NC(=O)[C@H]12)C1CCCC1 | / | / | / | / | / | -13%
O=C(c1cc(-c2ccncc2)nc2ccc(Br)cc12)N1CCN(c2ccccn2)CC1 | -1 | ? | -3% | 12µM* | 1%[9.24 µM] | 0%
COCCN(Cc1ccccc1)C(=O)c1cccc(S(=O)(=O)N2CCN(c3ccc(F)cc3)CC2)c1 | -20 | ? | 0% | 18µM* | -11% | -4%
CCOC(=O)c1cc2c(=O)n3ccccc3nc2n(CC2CCCO2)c1=NC(=O)c1ccccc1OCC (stereo not drawn) | / | 16µM* | / | 15µM* | / | 3%
Clc1cccc(-c2cnc([C@@H]3COCCN3C3CCCCC3)[nH]2)c1 | / | / | / | / | / | -17%[176 µM]
COc1ccc(CN(CC2CCCO2)C(=O)c2cc3sccc3n2C)c(OC)c1 (stereo not drawn) | -104* | -9% | -26% | ? | -25% | -7%
CCOc1ccc(CCN2C(=S)N([C@@H](Cc3ccccc3)CN3CCCC3CN3C(=S)NC[C@@H]3Cc3ccccc3)C[C@@H]2Cc2ccc(O)cc2)cc1 (stereo partly drawn) | -4 | 21µM* | -8% | 23µM* | 3% | ?
CC(C)c1ccc(OCC(=O)Nc2ccc(N3CCN(C(=O)c4cccs4)CC3)cc2)cc1 | / | / | / | / | / | 11%
COc1cc(/C=C/c2onc(C)c2[N+](=O)[O-])cc(OC)c1OC | 14 | 7% | -1% | -21% | 11% | 166%
O=C(Nc1ccccc1)c1ccc(S(=O)(=O)NCc2cccnc2)cc1 | 9 | -50% | -25% | ? | -16% | -22%
SMILES | IL1B secr inh | TDP1 cell CPT | HT1080-NT tox | TDP1 cell noCPT | HT1080 IDH1KD tx | 12-LOX inh
CC(C)(C)OC(=O)N1CCC(c2c(C(=O)O)cnn2-c2ccc(Cl)cc2)CC1 | 25 | -12% | 1% | -15% | -1% | ?
Cc1ccc(C(=O)Nc2ccc(C(=O)OCc3cc(=O)n4ccsc4n3)cc2)cc1 | / | 18% | / | 0% | / | -17%
O=C(N/N=C/c1c[nH]c2ccccc12)c1cc(Br)ccc1O | 24 | -19% | ? | 6% | -29% | 20%
O=C1NC(C(=O)NCC2CCCCC2)Cn2cccc21 (stereo not drawn) | / | / | / | / | / | 5%
CCCn1c(N/N=C\C=C\c2ccccc2)nc2c1c(=O)[nH]c(=O)n2C | 1 | 15µM* | 1% | 16µM* | 0% | -15%
CCOC(=O)C1CCCN(S(=O)(=O)c2ccc(S(N)(=O)=O)cc2)C1 (stereo not drawn) | -12 | -1% | -2% | ? | -14% | 9%
C=C1C(=O)OC2C1C(OC(=O)C(C)=CC)CC(=C)C1C(O)C3OC3(C)C21O (stereo not drawn) | -101* | 15µM* | -1% | 15µM* | 15µM* | 13%
COCCNC(=O)c1cc2c(-c3ccc(Cl)cc3)nn(C)c2s1 | -12 | ? | -26% | ? | -14% | 0%
O=c1c2ccccc2c(-c2ccc(O)cc2)nn1-c1cccc(C(F)(F)F)c1 | -98* | 15µM* | ? | 15µM* | 21µM* | -28%
Cc1ccc(CNC(=O)c2scnc2C)cc1 | / | / | / | / | / | 23%
COc1ccc(C2Cn3nnc(-c4noc(-c5cccnc5)n4)c3CO2)cc1 (stereo not drawn) | / | / | / | / | / | 21%
O=C(CCC1N=C2c3ccccc3N=C(SCc3cccc(Cl)c3)N2C1=O)NCc1cccs1 (stereo not drawn) | / | 12µM* | / | 21µM* | / | -25%
c1ccc(CN2CCc3[nH]c4ccccc4c3C2)cc1 | -3 | -21% | 0% | ? | -1% | 99%
O=C(NCc1nnc2c(-c3nc(C4CC4)no3)cccn12)C1CCC1 | / | / | / | / | / | 48%
COc1cc(=O)n2c(c1C(=O)Nc1ccc(C)cc1Cl)CCCC2 | / | / | / | / | / | -5%
